# The sample as a whole holds a higher share of the strongest signals than the screen did.
# B1: Mincle (Homo sapiens), Q9ULY5 (protein)
# chain: MNSSKSSETQCTERGCFSSQMFLWTVAGIPILFLSACFITRCVVTFRIFQTCDEKKFQLPENFTELSCYNYGSGSVKNCCPLNWEYFQSSCYFFSTDTISWALSLKNCSAMGAHLVVINSQEEQEFLSYKKPKMREFFIGLSDQVVEGQWQWVDGTPLTKSLSFWDVGEPNNIATLEDCATMRDSSNPRQNWNDVTCFLNYFRICEMVGINPLNKGKSL
# Experiments:
# Assay in all cases: glycan array binding signal (z-score within array); higher = stronger binding
# Conditions in all cases: glycan notation: IUPAC condensed, linker removed
# Fuc(a1-2)Gal(b1-4)GlcNAc = target: Fuc(a1-2)Gal(b1-4)GlcNAc
# In short: (§1)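 Columns mapping to the same glycan were averaged after glycan names were converted to IUPAC-condensed notation. The data come from 3228 arrays in the Consortium for Functional Glycomics database, limited to those with an available protein sequence. Binding is reported as a within-array Z-score averaged across arrays of one protein sequence and across linkers.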
# [1] = target: Fuc(a1-2)Gal(b1-4)GlcNAc(b1-3)Gal(b1-4)GlcNAc(b1-3)Gal(b1-4)GlcNAc
# In short: as §1
# [2] = target: Fuc(a1-2)Gal(b1-4)[Fuc(a1-3)]GlcNAc
# In short: as §1
# Fuc(a1-2)Gal6S(b1-4)Glc = target: Fuc(a1-2)Gal6S(b1-4)Glc
# In short: as §1
# [3] = target: Fuc(a1-2)Gal6S(b1-4)GlcNAc
# In short: as §1
# [4] = target: Fuc(a1-2)[Gal(a1-3)]Gal(b1-4)GlcNAc
# In short: as §1
# [5] = target: Fuc(a1-2)[GalNAc(a1-3)]Gal(b1-3)GlcNAc(b1-2)Man(a1-3)[Fuc(a1-2)[GalNAc(a1-3)]Gal(b1-3)GlcNAc(b1-2)Man(a1-6)]Man(b1-4)GlcNAc(b1-4)GlcNAc
# In short: as §1
# [6] = target: Fuc(a1-2)[GalNAc(a1-3)]Gal(b1-4)GlcNAc
# In short: as §1
# [7] = target: Fuc(a1-3)[Gal(b1-4)]GlcNAc(b1-2)Man(a1-6)[Gal(b1-4)GlcNAc(b1-2)Man(a1-3)]Man(b1-4)GlcNAc(b1-4)GlcNAc
# In short: as §1
# [8] = target: Gal(a1-3)Gal(b1-3)GlcNAc(b1-2)Man(a1-3)[Gal(a1-3)Gal(b1-3)GlcNAc(b1-2)Man(a1-6)]Man(b1-4)GlcNAc(b1-4)GlcNAc
# In short: as §1
# [9] = target: Gal(a1-4)Gal(b1-3)GlcNAc(b1-2)Man(a1-3)[Gal(a1-4)Gal(b1-3)GlcNAc(b1-2)Man(a1-6)]Man(b1-4)GlcNAc(b1-4)GlcNAc
# In short: as §1
# [10] = target: Gal(a1-4)Gal(b1-4)GlcNAc(b1-2)Man(a1-3)[Gal(a1-4)Gal(b1-4)GlcNAc(b1-2)Man(a1-6)]Man(b1-4)GlcNAc(b1-4)GlcNAc
# In short: as §1
# Gal(b1-3)Gal = target: Gal(b1-3)Gal
# In short: as §1
# Gal(b1-3)Gal(b1-4)GlcNAc = target: Gal(b1-3)Gal(b1-4)GlcNAc
# In short: as §1
# [11] = target: Gal(b1-3)GalNAc(a1-3)[Fuc(a1-2)]Gal(b1-4)GlcNAc
# In short: as §1
# [12] = target: Gal(b1-3)GlcNAc(b1-3)Gal(b1-4)GlcNAc(b1-6)[Gal(b1-3)GlcNAc(b1-3)]Gal(b1-4)Glc
# In short: as §1
# [13] = target: Gal(b1-4)GlcNAc(a1-6)Gal(b1-4)GlcNAc
# In short: as §1
# [14] = target: Gal(b1-4)GlcNAc(b1-2)Man(a1-3)[GlcNAc(b1-2)Man(a1-6)]Man(b1-4)GlcNAc(b1-4)GlcNAc
# In short: as §1
# [15] = target: Gal3S(b1-4)[Fuc(a1-3)]Glc
# In short: as §1
# [16] = target: GlcNAc(a1-4)Gal(b1-4)GlcNAc(b1-3)Gal(b1-4)Glc
# In short: as §1
# [17] = target: GlcNAc(b1-2)[GlcNAc(b1-4)]Man(a1-3)[GlcNAc(b1-2)Man(a1-6)]Man(b1-4)GlcNAc(b1-4)GlcNAc
# In short: as §1
# [18] = target: GlcNAc(b1-3)Gal(b1-4)GlcNAc
# In short: as §1
# [19] = target: GlcNAc(b1-3)[GlcNAc(b1-4)][GlcNAc(b1-6)]GlcNAc
# In short: as §1
# [20] = target: Man(a1-2)Man(a1-3)[Man(a1-2)Man(a1-6)]Man
# In short: as §1
# [21] = target: Man(a1-2)Man(a1-3)[Man(a1-2)Man(a1-6)]Man(a1-6)[Man(a1-2)Man(a1-2)Man(a1-3)]Man
# In short: as §1
# [22] = target: Neu5Ac(a2-3)Gal(b1-3)GlcNAc(b1-2)Man(a1-3)[Neu5Ac(a2-3)Gal(b1-3)GlcNAc(b1-2)Man(a1-6)]Man(b1-4)GlcNAc(b1-4)GlcNAc
# In short: as §1
# [23] = target: Neu5Ac(a2-3)Gal(b1-3)GlcNAc(b1-3)Gal(b1-3)GlcNAc
# In short: as §1
# [24] = target: Neu5Ac(a2-3)Gal(b1-3)GlcNAc(b1-3)Gal(b1-4)GlcNAc
# In short: as §1
# [25] = target: Neu5Ac(a2-3)Gal(b1-3)[Neu5Ac(a2-3)Gal(b1-4)]GlcNAc
# In short: as §1
# [26] = target: Neu5Ac(a2-3)Gal(b1-4)GlcNAc(b1-2)Man(a1-3)[GlcNAc(b1-2)Man(b1-4)GlcNAc(b1-2)Man(a1-6)]Man(b1-4)GlcNAc(b1-4)GlcNAc
# In short: as §1
# [27] = target: Neu5Ac(a2-3)Gal(b1-4)GlcNAc(b1-2)Man(a1-3)[Neu5Ac(a2-6)Gal(b1-4)GlcNAc(b1-2)Man(a1-6)]Man(b1-4)GlcNAc(b1-4)GlcNAc
# In short: as §1
# [28] = target: Neu5Ac(a2-3)Gal(b1-4)[Fuc(a1-3)]GlcNAc(b1-3)Gal(b1-4)[Fuc(a1-3)]GlcNAc(b1-3)Gal(b1-4)[Fuc(a1-3)]GlcNAc
# In short: as §1
# Neu5Ac(a2-6)Gal(b1-4)Glc = target: Neu5Ac(a2-6)Gal(b1-4)Glc
# In short: as §1
# [29] = target: Neu5Ac(a2-6)Gal(b1-4)GlcNAc(b1-3)Gal(b1-4)GlcNAc(b1-3)Gal(b1-4)GlcNAc
# In short: as §1
# [30] = target: Neu5Ac(a2-6)Gal(b1-4)GlcNAc(b1-3)GalNAc
# In short: as §1
# [31] = target: Neu5Ac(a2-6)GalNAc(b1-4)GlcNAc
# In short: as §1
binder,measurement,setting,value
B1,glycan array binding signal (z-score),Fuc(a1-2)Gal(b1-4)GlcNAc,-0.329
same,glycan array binding signal (z-score),[1],0.144
same,glycan array binding signal (z-score),[2],-0.37
same,glycan array binding signal (z-score),Fuc(a1-2)Gal6S(b1-4)Glc,-0.325
same,glycan array binding signal (z-score),[3],-0.106
same,glycan array binding signal (z-score),[4],-0.111
same,glycan array binding signal (z-score),[5],0.062
same,glycan array binding signal (z-score),[6],-0.289
same,glycan array binding signal (z-score),[7],5.4
same,glycan array binding signal (z-score),[8],4.69
same,glycan array binding signal (z-score),[9],0.054
same,glycan array binding signal (z-score),[10],3.26
same,glycan array binding signal (z-score),Gal(b1-3)Gal,-0.357
same,glycan array binding signal (z-score),Gal(b1-3)Gal(b1-4)GlcNAc,-0.566
same,glycan array binding signal (z-score),[11],-0.127
same,glycan array binding signal (z-score),[12],6.4
same,glycan array binding signal (z-score),[13],-0.484
same,glycan array binding signal (z-score),[14],0.969
same,glycan array binding signal (z-score),[15],-0.146
same,glycan array binding signal (z-score),[16],-0.295
same,glycan array binding signal (z-score),[17],-0.194
same,glycan array binding signal (z-score),[18],-0.245
same,glycan array binding signal (z-score),[19],-0.38
same,glycan array binding signal (z-score),[20],0.813
same,glycan array binding signal (z-score),[21],5
same,glycan array binding signal (z-score),[22],-0.71
same,glycan array binding signal (z-score),[23],-0.197
same,glycan array binding signal (z-score),[24],-0.575
same,glycan array binding signal (z-score),[25],-0.483
same,glycan array binding signal (z-score),[26],3.33
same,glycan array binding signal (z-score),[27],2.53
same,glycan array binding signal (z-score),[28],-0.324
same,glycan array binding signal (z-score),Neu5Ac(a2-6)Gal(b1-4)Glc,-0.181
same,glycan array binding signal (z-score),[29],-0.394
same,glycan array binding signal (z-score),[30],0.372
same,glycan array binding signal (z-score),[31],-0.184

# — the supplement of paper PMC8728848
